Measurements from the supplement of paper PMC12494721.
Structures can show the parent of a compound that is named as a salt.

Key:
Details in all cases: 20 µM; incubation time: 27 h, anaerobic, 37 °C;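 for the amine columns active = adjusted P below 0.05 in both replicates with a change the same way and a mean fold change under 0.8 or over 1.25; inactive = the rest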
[1] = system: Clostridium sporogenes DSM 1664; assay: growth (OD595) fold change vs plate DMSO controls (fold change (ratio)); higher = more growth
Summary of the method: (§1)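 Anaerobic mGAM cultures in 96-well plates were grown for 27 h at 37 °C, and absorbance was then read at 595 nm. After blank and compound background correction with 20 µM compound solutions in water, a calibration factor of 5 gave OD. Growth is the fold change relative to the median of each plate's DMSO controls. Values are means of 2 biological replicates, with fold changes above 1.5 set to NA.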

Escherichia coli IAI1 [2] = assay: as above
Summary of the method: as §1

[3] = system: Klebsiella aerogenes DSM 30053; assay: as above
Summary of the method: as §1

[4] = system: Ruminococcus gnavus DSM 108212; assay: as above
Summary of the method: as §1

[5] = system: Klebsiella aerogenes DSM 30053; assay: fold change of Histamine concentration vs plate DMSO controls (fold change (ratio)); higher = more amine produced, active = hit call of the paper (significant change in both replicates, either direction)
Summary of the method: (§2)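 Extracts of whole anaerobic mGAM cultures were analysed for amines by LC–triple-quadrupole MS with dynamic MRM and external calibration curves, with drift corrected within batch. Four gut strains were grown at 37 °C for 27 h in 80 µL wells with compounds at 20 µM final, sweeteners at 50 µM final. Each value expresses fold change over plate DMSO controls. The average of 2 biological replicates is shown.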

[6] = system: Clostridium sporogenes DSM 1664; assay: fold change of Tryptamine concentration vs plate DMSO controls (fold change (ratio)); higher = more amine produced, active = hit call of the paper (significant change in both replicates, either direction)
Summary of the method: as §2

[7] = system: Ruminococcus gnavus DSM 108212; assay: as above
Summary of the method: as §2

Escherichia coli IAI1 [8] = assay: fold change of Putrescine concentration vs plate DMSO controls (fold change (ratio)); higher = more amine produced, active = hit call of the paper (significant change in both replicates, either direction)
Summary of the method: as §2

[9] = system: Klebsiella aerogenes DSM 30053; assay: as above
Summary of the method: as §2

Escherichia coli IAI1 [10] = assay: fold change of Cadaverine concentration vs plate DMSO controls (fold change (ratio)); higher = more amine produced, active = hit call of the paper (significant change in both replicates, either direction)
Summary of the method: as §2

[11] = system: Klebsiella aerogenes DSM 30053; assay: as above
Summary of the method: as §2

[12] = system: Ruminococcus gnavus DSM 108212; assay: fold change of 2-Phenylethylamine concentration vs plate DMSO controls (fold change (ratio)); higher = more amine produced, active = hit call of the paper (significant change in both replicates, either direction)
Summary of the method: as §2

Structure (SMILES) | growth [1] | growth (Escherichia coli IAI1 [2]) | growth [3] | growth [4] | fold change of Histamine concentration [5] | fold change of Tryptamine concentration [6] | fold change of Tryptamine concentration [7] | fold change of Putrescine concentration (Escherichia coli IAI1 [8]) | fold change of Putrescine concentration [9] | fold change of Cadaverine concentration (Escherichia coli IAI1 [10]) | fold change of Cadaverine concentration [11] | fold change of 2-Phenylethylamine concentration [12]
CCC(=O)Nc1ccc(Cl)c(Cl)c1 | 0.942 | 0.949 | 0.942 | 1.01 | 1.11 (inactive) | 0.963 (inactive) | 1.02 (inactive) | 1.01 (inactive) | 0.863 (inactive) | 0.929 (inactive) | 1.16 (inactive) | 1.13 (inactive)
CCCC1COC(Cn2cncn2)(c2ccc(Cl)cc2Cl)O1 (centres undefined) | 0.938 | 1.03 | 0.987 | 0.947 | 0.975 (inactive) | 1.04 (inactive) | 1.08 (inactive) | 0.977 (inactive) | 0.946 (inactive) | 0.939 (inactive) | 0.993 (inactive) | 1.17 (inactive)
CCC(CC)Nc1c([N+](=O)[O-])cc(C)c(C)c1[N+](=O)[O-] | 1.11 | 1.01 | 0.983 | 1.02 | 1.07 (inactive) | 1.04 (inactive) | 0.998 (inactive) | 0.991 (inactive) | 1.01 (inactive) | 1.01 (inactive) | 0.992 (inactive) | 1.01 (inactive)
CC1(C)C(C=C(Cl)Cl)C1C(=O)OCc1cccc(Oc2ccccc2)c1 (mixture of isomers) | 0.957 | 0.993 | 1 | 1.07 | 1.01 (inactive) | 1.05 (inactive) | 1.03 (inactive) | 1.04 (inactive) | 0.995 (inactive) | 1.06 (inactive) | 1 (inactive) | 1.02 (inactive)
COc1ccc2c(c1)[C@]13CCCC[C@@H]1[C@H](C2)N(C)CC3 [Dextromethorphan hydrobromide monohydrate] | 1.05 | 0.975 | 1.05 | 0.761 | 0.977 (inactive) | 0.991 (inactive) | 0.998 (inactive) | 0.962 (inactive) | 0.999 (inactive) | 1.01 (inactive) | 1.02 (inactive) | 1.04 (inactive)
Oc1cc(Cl)ccc1Oc1ccc(Cl)cc1Cl [Triclosan] | 0.874 | 0.0332 | 0.299 | 1.21 | 0.0779 (active) | 0.699 (inactive) | 0.715 (active) | 0.258 (active) | 0.248 (active) | 1.13 (inactive) | 0.828 (inactive) | 0.734 (active)
CNCC(O)c1ccc(O)cc1 (centres undefined) [Synephrine] | 1.04 | 1.09 | 1.01 | 0.887 | 1.02 (inactive) | 0.997 (inactive) | 1.05 (inactive) | 1.11 (inactive) | 0.982 (inactive) | 0.997 (inactive) | 0.989 (inactive) | 1.09 (inactive)
CCOC(=O)OC1=C(c2cc(C)ccc2C)C(=O)N[C@]12CC[C@@H](OC)CC2 | 0.93 | 1.02 | 0.993 | 0.921 | 1.01 (inactive) | 0.974 (inactive) | 1.02 (inactive) | 1 (inactive) | 1 (inactive) | 0.963 (inactive) | 1 (inactive) | 1.04 (inactive)
CN(C)C(=O)Oc1ccc[n+](C)c1 [Pyridostigmine iodide] | 1.02 | 0.975 | 1 | 0.901 | 1.05 (inactive) | 0.975 (inactive) | 1.01 (inactive) | 0.993 (inactive) | 0.98 (inactive) | 1.01 (inactive) | 1.03 (inactive) | 1.02 (inactive)
CC(N)C(O)c1ccccc1 (centres undefined) [Phenylpropanolamine hydrochloride] | 0.914 | 1.04 | 0.98 | 1.21 | 1.1 (inactive) | 1.22 (inactive) | 1.07 (inactive) | 1.06 (inactive) | 1.03 (inactive) | 1.05 (inactive) | 0.982 (inactive) | 1.08 (inactive)
C[C@]12CCC(=O)C=C1C=C[C@@H]1[C@@H]2CC[C@@]2(C)[C@H]1CC[C@@]2(O)CCC(=O)O [Canrenoic acid potassium salt] | 1.1 | 1 | 1.02 | 0.902 | 0.964 (inactive) | 1.05 (inactive) | 1.06 (inactive) | 1.02 (inactive) | 0.98 (inactive) | 0.997 (inactive) | 0.996 (inactive) | 1.09 (inactive)
CCN(C(C)=O)c1cccc(-c2ccnc3c(C#N)cnn23)c1 [Zaleplon] | 1.07 | 0.995 | 1.05 | 1.05 | 0.987 (inactive) | 0.972 (inactive) | 1.02 (inactive) | 1.03 (inactive) | 0.992 (inactive) | 1.02 (inactive) | 1.01 (inactive) | 1.04 (inactive)
CC(C)N(CCC(C(N)=O)(c1ccccc1)c1ccccn1)C(C)C (centres undefined) [Disopyramide] | 1.08 | 1.04 | 1.01 | 0.817 | 0.927 (inactive) | 0.996 (inactive) | 1 (inactive) | 1.06 (inactive) | 0.996 (inactive) | 1.01 (inactive) | 1 (inactive) | 0.972 (inactive)
C1CCc2nnnn2CC1 [Pentylenetetrazole] | 1.14 | 0.976 | 1 | 0.873 | 0.957 (inactive) | 0.963 (inactive) | 0.836 (inactive) | 0.994 (inactive) | 0.975 (inactive) | 1.01 (inactive) | 0.998 (inactive) | 0.876 (inactive)
CC1(C)[C@H](/C=C(\Cl)C(F)(F)F)[C@@H]1C(=O)OC(C#N)c1cccc(Oc2ccccc2)c1 (some centres undefined) | 0.953 | 0.991 | 0.981 | 0.999 | 0.987 (inactive) | 0.918 (inactive) | 1.03 (inactive) | 0.976 (inactive) | 0.987 (inactive) | 1.02 (inactive) | 0.995 (inactive) | 1.08 (inactive)
COP(=S)(OC)Oc1nc(Cl)c(Cl)cc1Cl | 1.02 | 0.989 | 1.02 | 1.01 | 1.03 (inactive) | 0.986 (inactive) | 0.898 (inactive) | 0.986 (inactive) | 1.02 (inactive) | 0.99 (inactive) | 0.991 (inactive) | 0.866 (inactive)
CC1(C)C(C=C(Cl)Cl)C1C(=O)OC(C#N)c1cccc(Oc2ccccc2)c1 (mixture of isomers) | 1.13 | 1.01 | 0.982 | 1.04 | 1.02 (inactive) | 0.975 (inactive) | 1.02 (inactive) | 0.971 (inactive) | 1.02 (inactive) | 0.994 (inactive) | 1.01 (inactive) | 1 (inactive)
CNC(=O)Oc1cccc2ccccc12 | 1.12 | 0.98 | 1 | 0.969 | 0.989 (inactive) | 0.933 (inactive) | 0.989 (inactive) | 1.06 (inactive) | 1.01 (inactive) | 0.965 (inactive) | 1.01 (inactive) | 0.97 (inactive)
CCNc1nc(Cl)nc(NC(C)C)n1 | 1.02 | 1.02 | 1 | 1.06 | 1.03 (inactive) | 0.98 (inactive) | 1.06 (inactive) | 0.961 (inactive) | 0.971 (inactive) | 0.849 (inactive) | 1 (inactive) | 1.1 (inactive)
Cc1cc(C)c(C2=C(OC(=O)CC(C)(C)C)C3(CCCC3)OC2=O)c(C)c1 | 0.884 | 1.02 | 1.01 | 0.937 | 1 (inactive) | 0.972 (inactive) | 1.01 (inactive) | 1.01 (inactive) | 1.02 (inactive) | 0.983 (inactive) | 0.999 (inactive) | 1.01 (inactive)
O=c1[nH]c2ccccc2n1CCCN1CCC(n2c(=O)[nH]c3cc(Cl)ccc32)CC1 [Domperidone] | 0.989 | 0.963 | 1.08 | 0.669 | 0.906 (inactive) | 1.03 (inactive) | 0.984 (inactive) | 1.01 (inactive) | 0.951 (inactive) | 1.03 (inactive) | 1 (inactive) | 1.03 (inactive)
CCC1(c2cccc(O)c2)CCCCN(C)C1 (centres undefined) [Meptazinol hydrochloride] | 0.881 | 1.03 | 1.02 | 1.01 | 0.983 (inactive) | 1.06 (inactive) | 0.997 (inactive) | 1.03 (inactive) | 1 (inactive) | 1.01 (inactive) | 1.01 (inactive) | 0.997 (inactive)
